# Screen size: about 1,100 compounds; about 350 (32%) were called active. The list is a sample of the results. Entries with a potency or affinity are not part of this list. A number with no mark means an inactive call. The rule behind the calls is not given here.
# Assay: viability loss in CEM21 cells – cell-based, CellTiter-Glo luminescence, cherry-picked, cytotoxicity control for viral fusion inhibitor project, dose response (AID 652042)
# Conditions: CellTiter-Glo ATP luminescence, 24 h; series mostly up to 35 µM; activity change, negative = cytotoxicity: at the top concentration
row,SMILES,"activity change, negative = cytotoxicity"
1,Clc1ccc2c(c1)C1=C(C(c3ccncc3)O2)C(c2ccc(Br)cc2)n2ncnc2N1 (stereo not given),-15.2%
2,CCS(=O)(=O)N1Cc2ccccc2CC1C(=O)NCC12CC3CC(CC(C3)C1)C2 (stereo not given),-8.57%
3,CCN1C[C@@H]2[C@@H]3C(=O)N(Cc4ccccc4)C(=O)[C@@H]3[C@](CC)(C1=O)N2C(=O)c1ccc(C(C)(C)C)cc1,-8.21%
4,COc1ccc2c(c1)[C@H]1[C@H](CO2)[C@H](c2ccccc2)[C@]2(C)C(=O)Nc3cc(OC)c(OC)cc3C(=O)N12,-21.9%
5,C[C@@]12C(=O)N(Cc3ccc(F)cc3)CC(=O)N1[C@H]1c3cc(Cl)ccc3OC[C@@H]1[C@@H]2c1ccccc1,-14.9%
6,O=C(O)c1cccc(COc2ccc3c(c2)CCC3)c1,-6.13%
7,COc1ccc([C@H]2/C=C\CN(C(=O)C3CC3)[C@@H](C)C(=O)N2Cc2ccc(F)cc2)cc1,-13%
8,CCC(C)(C)NC(=O)C(c1ccc(C)cc1)N(CC1CCCO1)C(=O)c1csnn1 (stereo not given),-7.66%
9,O=C(CN1CCCN(Cc2ccc(F)cc2Cl)C1=O)NC1CCCCCCC1,-13.4%
10,CCN(CCn1cccn1)C(=O)CC1C(=O)NCCN1CCc1ccccc1 (stereo not given),0.382%
11,O=C(C[C@H]1C[C@@H]2c3cc(NC(=O)C4CCC4)ccc3O[C@@H]2[C@@H](CO)O1)NCC(F)(F)F,0.34%
12,Cc1ccc(C)c(CS(=O)(=O)c2cn(CC(=O)N3CCC(C)CC3)c3ccccc23)c1,-0.307%
13,CCCCN1CC(=O)N2[C@H]3c4ccccc4OC[C@@H]3[C@H](c3ccccc3)[C@]2(C)C1=O,-0.526%
14,COc1cc(CSc2nnnn2-c2ccc(C)cc2)cc(OC)c1OC,-10.6%
15,Cc1ccc(-n2nnnc2SCn2nnc3ccccc3c2=O)c(C)c1,-14.6%
16,O=C(NCc1ccccc1)[C@@H]1CCCN1C(=O)[C@@H]1CCCN1C(=O)c1cccc2ccccc12,-11.3%
17,Cc1ccc(S(=O)(=O)N2CCC(=O)N(CCOCc3ccc(C(F)(F)F)cc3)CC2)cc1,-20.8%
18,NC(=O)c1sc2nc3c(c(-c4ccccc4)c2c1N)CCC3,-5.51%
19,COc1ccc(N(CC(=O)NCCSCc2ccc(Cl)cc2)S(C)(=O)=O)cc1Cl,-10.3%
20,Cc1ccc(N2C(=O)N3[C@H](c4cccc(C)c4)[C@@H]4C(=O)N(Cc5ccccc5)C(=O)[C@@H]4[C@]3(C)C2=O)cc1,-4.42%
21,O=C(NCc1ccco1)c1ccc(Cn2c(=O)c3sccc3n(Cc3ccc(F)cc3)c2=O)cc1,-5.39%
22,CC(=O)Nc1ccc(C(=O)OCC(=O)NC(=O)NCc2ccccc2)cc1,0.697%
23,CCCOc1ccc(C(F)(F)F)cc1NC(=O)CCc1c(C)noc1C,-8.86%
24,CCN(C[C@H]1N[C@@](CC)(C(=O)OC)[C@H]2C(=O)N(Cc3ccccc3)C(=O)[C@@H]12)S(=O)(=O)c1ccc(OC)cc1,-6.24%
25,O=C1CC(C(=O)N(CC2CCCO2)C(C(=O)NC2CCCCC2)c2ccncc2)CS1 (stereo not given),4.43%
26,OC1(c2ccc(OC(F)F)cc2)CSC(=Nc2cccnc2)N1C1CC1 (stereo not given),-22.7%
27,Cc1noc(C)c1S(=O)(=O)N(C)C[C@@H]1Oc2ccc(NC(=O)NC3CCCCC3)cc2CC(=O)N([C@H](C)CO)C[C@@H]1C,-9.64% [at 30 µM]
28,COc1ccc(S(=O)(=O)N(C)C[C@@H]2Oc3ccc(NC(=O)C4CCCCC4)cc3CC(=O)N([C@@H](C)CO)C[C@@H]2C)cc1,-3.64%

row,SMILES,"activity change, negative = cytotoxicity"
1,C[C@H]1CN([C@@H](C)CO)C(=O)Cc2cc(NC(=O)Cc3ccccc3)ccc2O[C@H]1CN(C)S(=O)(=O)c1cccs1,1.15%
2,CC(C)(C)c1ccc(-c2noc(CCC(=O)NCC3CCCO3)n2)cc1 (stereo not given),-13.5%
3,O=C(c1cc(COc2cccc(C(F)(F)F)c2)on1)N1CCC(c2ccncc2)CC1,-23.1%
4,CCCNC(=O)C[C@@H]1C[C@H]2c3cc(NC(=O)Cc4ccncc4)ccc3O[C@H]2[C@@H](CO)O1,1.01% [at 30 µM]
5,O=C(NCCc1ccccc1F)c1ccc2c(c1)OCCO2,-9.56%
6,O=C(CCNC(=O)c1ccc(Br)cc1)NNC(=O)COc1ccccc1F,-0.033%
7,COc1ccc(NS(=O)(=O)c2ccc3c(c2)OCCO3)cc1OC,-4.08%
8,Nc1c(S(=O)(=O)c2ccccc2)cnc2c(-c3ccc(F)cc3)cnn12,-10.5%
9,COC(=O)CNC(c1ccccc1)c1cc(C)ccc1NC(=O)CNC(=O)OCc1ccccc1 (stereo not given),-14.7%
10,COc1ccc(C(C(=O)NC(C)(C)C)N(CCC(C)C)C(=O)CCC(=O)Nc2cc(C)on2)cc1 (stereo not given),-2.75%
11,CCN(CC)c1nc(Nc2ccccc2)nc(Oc2ccc(=O)[nH]n2)n1,4.68% [at 16 µM]
12,COc1ccc2c(c1)OC[C@H]1[C@H]2N2C(=O)CN(Cc3ccc(C)cc3)C(=O)[C@@]2(C)[C@H]1c1ccccc1,-14.1%
13,C[C@H]1NC(=O)[C@@]2(C)[C@H](c3ccccc3)[C@H]3COc4ccccc4[C@@H]3N2C1=O,7.71%
14,Cc1ccc(-n2nc3c(c2NC(=O)c2ccco2)CS(=O)C3)cc1 (stereo not given),-4.33%
15,C=CCN1C(=S)CC(c2ccccc2)=Nc2ccccc21,-16%
16,O=C(c1ccc2c(c1)OCO2)N(CC1CCCO1)C1(C(=O)NC2CCCCC2)CCCCC1 (stereo not given),-10.1%
17,CON(C)c1nc(OCCNC(=O)OCc2ccc(Cl)cc2C)nc(N(C)C)n1,-10.7%
18,Cc1ccc(C(=O)NCc2ccccn2)cc1S(=O)(=O)N1CCCCC1,5.44%
19,Cc1ccc(S(=O)(=O)N2CCCCC2)cc1C(=O)NCCC1=CCCCC1,-13.4%
20,O=S(=O)(NCC[C@H]1CC[C@H](NS(=O)(=O)c2ccccc2Cl)[C@H](CO)O1)c1ccc(Cl)cc1,-9.94% [at 30 µM]
21,O=S(=O)(NCC[C@@H]1CC[C@@H](NS(=O)(=O)c2ccccc2Cl)[C@H](CO)O1)c1ccc(Cl)cc1,-6.87%
22,COc1cc(-c2nc3oc4ccccc4c(=O)c3c(=O)n2Cc2ccco2)cc(OC)c1OC,-19.9%
23,CCOC(=O)c1c(CSc2cccs2)n(C)c2cc(Br)c(O)c(CN(C)C)c12,-24.1%
24,CCOC(=O)c1c(CSc2ccsc2)n(C)c2cc(Br)c(O)c(CN(C)C)c12,-17.3%
25,CCN(CC)S(=O)(=O)c1ccc(NC2c3ccccc3C(=O)N2Cc2ccc3c(c2)OCO3)cc1 (stereo not given),-10.7%
26,O=S(=O)(NCCc1csc(-c2cccnc2)n1)c1ccc(Cl)s1,-5.88%
27,COc1cccc(/C=N/NC(=O)CC2C(=O)NN=C2C)c1O (stereo not given),5.99%

# Reference: PubChem BioAssay AID652042 (Broad Institute, 2013)
